Assay outcomes (PubChem)
NS1 function inh: qHTS Assay for Inhibitors of Influenza NS1 Protein Function; Potency, µM (highest dose often 46.1 µM); 0.4% of 270,000 active; AID 2326, 2010; calls by dose curve; also: actives are rising curves; nearly all actives have a fitted effect of over 50% in size
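OD600 was taken as the measure of yeast growth restored by compound in an NS1-expressing S. cerevisiae strain. Cells had been washed out of glucose medium and diluted 1:100 into galactose -URA medium, pH 6.0.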
Shiga toxin inh: A qHTS for Small Molecule Inhibitors of Shiga Toxin | inhibition, % at 38.7 µM | 9.2% of 290,000 active | Vero cells, Shiga toxin protein synthesis inhibition reporter; in the data active = inhibition mostly above about 28%, no sharp cut-off; inactive = mostly below about 43%
Cycloheximide cs: Cycloheximide Counterscreen for Small Molecule Inhibitors of Shiga Toxin. cell reporter, cycloheximide protein synthesis inhibition counterscreen. max response, %. 12% of 300,000 active. AID 2314, 2010; in the data active = max response mostly above about 13%, no sharp cut-off; inactive = mostly below about 14%; also: read at 38.3 µM for the half of the compounds with a filed dose
Pf growth 48h: Primary qHTS for delayed death inhibitors of the malarial parasite plastid, 48 hour incubation. P. falciparum luciferase growth in erythrocytes, 48 h. Potency, µM (doses to about 28.7 µM), actives largely listed as inhibitors. 5.9% of 310,000 active. AID 504832, 2011
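Read-out is firefly luciferase luminescence from an integrated reporter in P. falciparum, so falling signal marks reduced parasite growth. Infected erythrocytes were at 2% hematocrit and 0.1% parasitemia (final) in Albumax-supplemented RPMI 1640.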
Pf growth 96h: Primary qHTS for delayed death inhibitors of the malarial parasite plastid, 96 hour incubation. P. falciparum luciferase reporter growth, 96 h. Potency, µM (highest dose often 28.7 µM), usual class: inhibitors. 6.9% of 320,000 active
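Readout is luminescence from an integrated firefly luciferase in P. falciparum. Red cells, 2% hematocrit and 0.05% parasitemia final, were cultured with compound through two parasite generations (96 hours) at 37 C, 5% CO2.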
SARS PLpro yeast: qHTS of Yeast-based Assay for SARS-CoV PLP; S. cerevisiae expressing SARS-CoV PLpro, growth rescue; Potency, µM (highest dose often 32.9 µM), actives largely listed as activators; 0.19% of 330,000 active; AID 485353, 2010; calls by dose curve; also: nearly all actives have a fitted effect of over 55% in size
Large screens that a line does not name were inactive. A selection: hits, their analogues and other compounds. The true share with any hit is near 21%. Unless noted, calls follow the shape of the dose curve; as a rule, active = well fitted inhibition curve with a large enough effect; inconclusive = small, poorly fitted or top-dose-only effect, or another doubt; inactive = no such curve, though single readings can be large or run the other way.

O=C(CCCOc1ccccc1)N1CCN(S(=O)(=O)c2cccs2)CC1	none (no result: Pf growth 48h)
CCCCn1nnc(NC(=O)c2ccc(-c3ccccc3[N+](=O)[O-])o2)n1	Shiga toxin inh 49, Cycloheximide cs 27, Pf growth 96h 8.3µM
CCn1nnc(NC(=O)c2ccc([N+](=O)[O-])o2)n1	none (no result: NS1 function inh)
Cc1cccc(N2CCN(C(=O)C3CCN(S(=O)(=O)c4c(C)noc4C)CC3)CC2)c1C	Pf growth 48h inconclusive, Pf growth 96h inconclusive
OCCC1CN(Cc2nc3ccc(F)cc3[nH]2)CCN1C1CCCC1 (stereo not drawn)	none
O=C(/C=C/c1ccccc1)Nc1nc(-c2ccncc2)cs1	Cycloheximide cs 28.1, Pf growth 48h inconclusive, Pf growth 96h inconclusive (no result: NS1 function inh)
CN1C[C@H](C(=O)N[C@]2(C)O[C@@]3(O)[C@@H]4CCCN4C(=O)[C@H](Cc4ccccc4)N3C2=O)C[C@@H]2c3cccc4[nH]cc(c34)C[C@H]21	Pf growth 48h 7.6µM, Pf growth 96h inconclusive (no result: NS1 function inh, Shiga toxin inh, Cycloheximide cs, SARS PLpro yeast)
COc1ccc(NC(C)(C)c2nnnn2-c2c(C)cccc2C)cc1	none
COc1ccc(N2C(=O)NC(NC(=O)c3cccnc3)(C(F)(F)F)C2=O)cc1 (stereo not drawn)	Pf growth 96h inconclusive
O=C(COc1ccc2c(-c3ccccc3)cc(=O)oc2c1)NC1CCS(=O)(=O)C1 (stereo not drawn)	none (no result: NS1 function inh, Shiga toxin inh, Cycloheximide cs)
CN1CCN(/N=C/c2ccc(OCc3ccccc3)cc2)CC1	Shiga toxin inh 107, Cycloheximide cs 65
CCOC(=O)c1c(N2CCCCC2)c2ccccc2[nH]c1=O	none (no result: Pf growth 96h)
CCC(CC)C(=O)NCCc1cc2ccc(C)cc2[nH]c1=O	none
CN(C)c1ccc(/C=N/c2cc(-c3ccccc3)nn2-c2ccccc2)cc1	Shiga toxin inh 57, Cycloheximide cs 39 (no result: Pf growth 48h)
CCC(=O)n1nc(-c2ccco2)nc1N	none
Cc1cc(C)c(C)c(C(=O)CSc2nnc(C)c(=O)[nH]2)c1C	none (no result: Pf growth 48h)
O=C(CSc1ccc(-c2ccccc2)nn1)N1CCCCC1	Shiga toxin inh 71.6, Cycloheximide cs 30.9 (no result: NS1 function inh)
COc1ccc(-c2cc(C(=O)N3CCc4ccccc4C3)no2)cc1	Shiga toxin inh 88, Cycloheximide cs 28, Pf growth 96h inconclusive (no result: NS1 function inh)
Cc1cs/c(=N\N=C2CCCCC2)n1Cc1ccco1	Shiga toxin inh 69.0, Cycloheximide cs 33.5 (no result: NS1 function inh)
COc1cc(-c2c(C#N)c(N)nc3c2CCCC3)ccc1O	none (no result: Pf growth 96h)
Brc1ccccc1OCCCN1CCOCC1	Shiga toxin inh 50, Cycloheximide cs 32
O=C(NC1CCCCC1)C(c1ccc(F)cc1)N(Cc1ccco1)C(=O)Cn1nnc2ccccc21 (stereo not drawn)	none (no result: Pf growth 96h)
CCn1c(COc2cccc(OC)c2)nnc1SCC(=O)Nc1ccccc1C(=O)OC	Pf growth 48h inconclusive, SARS PLpro yeast inconclusive (no result: Pf growth 96h)
O=C(/C=C\c1ccco1)Nc1nc(-c2ccccc2)cs1	Shiga toxin inh 77.8, Cycloheximide cs 71.5
Cc1onc(-c2c(F)cccc2Cl)c1C(=O)NCc1ccc(S(N)(=O)=O)cc1	none (no result: NS1 function inh, Shiga toxin inh, Cycloheximide cs)
c1ccc2cc(CN3CCOCC3)ccc2c1	none (no result: SARS PLpro yeast)
COc1ccc(OC)c(-c2cc(C(=O)N3CCN(c4ccccc4)CC3)no2)c1	none (no result: Pf growth 48h)
COc1ccc(OCCn2c(=O)sc3ccccc32)cc1	Shiga toxin inh 80.6, Cycloheximide cs 24.6, Pf growth 96h 2.94µM
O=C(O)c1ccc(S(=O)(=O)N[C@@H](Cc2ccc(O)cc2)C(=O)O)cc1	none (no result: NS1 function inh)
O=C(CCc1ccccc1)NC(c1cccs1)c1cc(Cl)c2cccnc2c1O (stereo not drawn)	Pf growth 48h 0.41µM
Cc1noc(C)c1COc1ccccc1C(=O)N(C)Cc1ccc(C(C)(C)C)cc1	Pf growth 48h 11.7µM, Pf growth 96h 14.7µM (no result: NS1 function inh, Shiga toxin inh, Cycloheximide cs)
COc1ccc(C(=O)N2CCCC(CCC(=O)N3CCN(c4ccccn4)CC3)C2)cc1 (stereo not drawn)	Pf growth 48h inconclusive
CCCCN(C(=O)c1cccc(S(=O)(=O)N2CC(C)OC(C)C2)c1)c1c(N)n(CCCC)c(=O)[nH]c1=O (stereo not drawn)	Pf growth 48h inconclusive, Pf growth 96h inconclusive
C=CCN=c1scc(-c2ccccc2)n1/N=C/c1ccccn1	Shiga toxin inh active, Cycloheximide cs 19.6, Pf growth 96h inconclusive
CCOC(=O)C1=C(C)N=c2s/c(=C/c3cccc(OCC(=O)O)c3)c(=O)n2C1c1ccc(F)cc1 (stereo not drawn)	Pf growth 48h inconclusive
CC(=O)c1cc(F)c(N2CCCCCC2)cc1C	Pf growth 96h inconclusive
COc1ccc(CCNC(=O)c2ccc(Cl)c(S(=O)(=O)N(C)c3ccccc3)c2)cc1	Pf growth 48h inconclusive, Pf growth 96h 10µM
